Measurements: PubChem BioAssay
Inconclusive results are not listed. Activity calls are given as the source filed them. Unless noted, no rule for the calls is given here.

Legend:
[1] = yeast TOR pathway RPL19A-GFP modulators, primary screen, cell-based, S. cerevisiae, multiplex flow cytometry (AID 1862; in the data active = percent of DMSO control GFP below about 86%;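 also: lower values mimic rapamycin by blocking the RPL19A rise seen in DMSO cells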); details: S. cerevisiae RPL19A-GFP strain, flow cytometry fluorescence, 3 h; at 10 µM; stronger effect = lower value
[2] = modulators of MEP2-GFP levels in yeast, primary screen, S. cerevisiae, multiplex flow cytometry (AID 1867;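 active = GFP response, as percent of the DMSO control, above the screen-wide mean plus 3 SD, about 139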;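 also: median GFP channel fluorescence of barcode-gated MEP2-GFP cells measured by flow cytometry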); details: S. cerevisiae MEP2-GFP strain, 3 h, at 10 µM, stronger effect = higher value
[3] = modulators of CIT2-GFP expression in yeast, primary screen, S. cerevisiae, GFP fusion, multiplex flow cytometry (AID 1870;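 active = percent response above a set limit, the screen-wide mean plus 3 SD, cut at about 130% in these data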;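 also: barcoded CIT2-GFP strain pooled with four other GFP strains with rapamycin as positive control; median GFP fluorescence per well over plate mean of DMSO wells so 100% = DMSO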); details: 3 h, at 10 µM, stronger effect = higher value
[4] = modulators of LAP4-GFP expression in yeast, primary screen, S. cerevisiae, multiplex flow cytometry (AID 1873;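 active = GFP signal, as percent of the solvent control, above the screen mean plus 3 SD, about 149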); details: 3 h, at 10 µM, stronger effect = higher value
[5] = modulators of AGP1-GFP expression in yeast TOR pathway, primary screen, cell-based, multiplex flow cytometry, S. cerevisiae (AID 1887;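 active = GFP signal above the screen-wide mean plus 3 SD, that is over about 124.5% of the solvent control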;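 also: AGP1-GFP fusion strain of S. cerevisiae within a five-strain barcoded multiplex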); details: 3 h, at 10 µM, stronger effect = higher value
[6] = inhibitors of CD8+ T cell-vesicle binding, pilot screen, LFA-1/ICAM-1 modulator project, MLPCN validation set, flow cytometry (AID 2523;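 active = response below a set limit, under 55% cells CD8-positive and vesicle-bound, and CD8 cells' 90th-percentile brightness under 279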;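 as to vesicle binding response: mean PE anti-B7-1 fluorescence of CD8+ cells relative to row control; 100% = QL9-loaded vesicles with DMSO vehicle in the same plate row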); details: 2C mouse CD8+ T cells, at 7 µM, stronger effect = lower value; double positive events: measured here: CD8+/vesicle+ event percentage
[7] = molecular target: Integrin beta-1 (Homo sapiens) + Integrin alpha-4 (Homo sapiens) (UniProt P13612+P05556); assay: inhibition of HUTS-21 binding to VLA-4, pilot screen, VLA-4 allosteric modulator project, U937 cells, HUTS-21 mAb, flow cytometry, validation set (AID 2674;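 active = inhibition above 50%, about 3 SD of the validation set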;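 also: antibody binding induced by the VLA-4 ligand LDV present at three times its Kd; 0% = LDV ligand with antibody and no compound and 100% = antibody without LDV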); details: HUTS-21 LIBS mAb binding, at 6.7 µM, stronger effect = higher value
Sequence of Integrin beta-1 (Homo sapiens) + Integrin alpha-4 (Homo sapiens) (P05556 whole entry, looked up): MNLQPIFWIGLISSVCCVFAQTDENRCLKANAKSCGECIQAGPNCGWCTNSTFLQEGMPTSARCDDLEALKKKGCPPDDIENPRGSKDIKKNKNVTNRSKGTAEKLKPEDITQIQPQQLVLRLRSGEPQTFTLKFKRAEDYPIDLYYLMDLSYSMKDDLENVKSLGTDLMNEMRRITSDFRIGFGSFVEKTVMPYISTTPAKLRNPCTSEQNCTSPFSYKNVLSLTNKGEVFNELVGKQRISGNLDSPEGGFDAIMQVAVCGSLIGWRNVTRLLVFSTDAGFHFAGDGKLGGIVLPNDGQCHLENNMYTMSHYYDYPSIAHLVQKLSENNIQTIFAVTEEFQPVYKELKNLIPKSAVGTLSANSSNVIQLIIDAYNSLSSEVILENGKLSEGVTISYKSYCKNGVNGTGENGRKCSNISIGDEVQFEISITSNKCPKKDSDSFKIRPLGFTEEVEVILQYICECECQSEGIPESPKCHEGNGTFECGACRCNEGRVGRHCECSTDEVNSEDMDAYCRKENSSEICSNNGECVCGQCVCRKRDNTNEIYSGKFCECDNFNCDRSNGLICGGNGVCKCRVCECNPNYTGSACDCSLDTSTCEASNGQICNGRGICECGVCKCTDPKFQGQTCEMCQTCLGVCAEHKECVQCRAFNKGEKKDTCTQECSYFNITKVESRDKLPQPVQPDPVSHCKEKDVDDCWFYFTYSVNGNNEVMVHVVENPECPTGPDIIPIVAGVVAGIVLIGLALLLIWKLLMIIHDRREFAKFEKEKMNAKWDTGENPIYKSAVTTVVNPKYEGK
Sequence of Integrin beta-1 (Homo sapiens) + Integrin alpha-4 (Homo sapiens) (P13612 whole entry, looked up): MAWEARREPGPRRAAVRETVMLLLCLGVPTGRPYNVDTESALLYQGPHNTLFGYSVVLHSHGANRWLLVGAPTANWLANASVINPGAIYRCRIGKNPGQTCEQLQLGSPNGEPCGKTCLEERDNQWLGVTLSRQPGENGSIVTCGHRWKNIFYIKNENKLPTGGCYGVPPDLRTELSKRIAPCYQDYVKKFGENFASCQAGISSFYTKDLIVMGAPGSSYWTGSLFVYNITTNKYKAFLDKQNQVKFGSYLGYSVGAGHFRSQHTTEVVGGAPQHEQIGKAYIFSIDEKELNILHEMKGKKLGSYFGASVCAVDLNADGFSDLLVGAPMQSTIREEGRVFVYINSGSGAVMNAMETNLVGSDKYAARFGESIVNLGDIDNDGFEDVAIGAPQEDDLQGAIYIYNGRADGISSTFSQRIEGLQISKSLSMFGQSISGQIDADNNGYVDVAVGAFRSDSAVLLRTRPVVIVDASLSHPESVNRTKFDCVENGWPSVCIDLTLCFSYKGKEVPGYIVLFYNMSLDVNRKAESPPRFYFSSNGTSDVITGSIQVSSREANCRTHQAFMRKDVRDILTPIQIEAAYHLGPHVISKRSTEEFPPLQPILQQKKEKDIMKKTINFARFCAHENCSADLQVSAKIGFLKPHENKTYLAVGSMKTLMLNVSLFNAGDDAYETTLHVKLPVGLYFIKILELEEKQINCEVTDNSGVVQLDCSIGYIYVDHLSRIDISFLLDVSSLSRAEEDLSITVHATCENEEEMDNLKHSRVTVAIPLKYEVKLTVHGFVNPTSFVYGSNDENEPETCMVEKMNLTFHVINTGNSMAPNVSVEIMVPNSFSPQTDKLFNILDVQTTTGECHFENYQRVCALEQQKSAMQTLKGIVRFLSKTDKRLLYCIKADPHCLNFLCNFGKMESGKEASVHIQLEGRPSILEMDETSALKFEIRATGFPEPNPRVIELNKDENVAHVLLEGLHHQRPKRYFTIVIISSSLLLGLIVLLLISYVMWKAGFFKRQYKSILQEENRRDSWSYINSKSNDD

[8] = superoxide lowering in aged yeast cells, pilot screen, validation compound set (AID 2706;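 active = superoxide response below 65% of plate, a cut near 3 SD across the whole screen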;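 also: yeast exposed to compound for one week at 30 degrees C before staining; 100% = mean of all compound wells on the same plate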); details: S. cerevisiae aging, superoxide DHE fluorescence; at 10 µM; stronger effect = lower value
[9] = molecular target: Beta-adrenergic receptor kinase 1 (Homo sapiens) (UniProt P25098); assay: GRK2 binders displacing RNA aptamer, biochemical, validation, human GRK2, bead flow cytometry (AID 488806;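 active = aptamer binding inhibition above 30%, about 3 SD of noise from non-fluorescent compounds; inactive = inhibition at or below 30%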); details: bead-bound GRK2, FAM-aptamer displacement, at 10 µM, stronger effect = higher value
[10] = molecular target: Beta-2 adrenergic receptor (Homo sapiens) (UniProt P07550); assay: beta2AR agonists driving receptor internalization, pilot screen, cell-based, FAP fluorogen, flow cytometry, validation set (AID 504459;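 active = percent response above 42, roughly 3 SD of non-fluorescent test compounds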;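 also: agonist-driven loss of surface beta2AR via internalization measured by FAP dye flow cytometry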); details: Am2.2-beta2AR cells, FAP surface receptor flow cytometry; at 10 µM; stronger effect = higher value
Sequence of Beta-2 adrenergic receptor (Homo sapiens) (P07550 whole entry, looked up): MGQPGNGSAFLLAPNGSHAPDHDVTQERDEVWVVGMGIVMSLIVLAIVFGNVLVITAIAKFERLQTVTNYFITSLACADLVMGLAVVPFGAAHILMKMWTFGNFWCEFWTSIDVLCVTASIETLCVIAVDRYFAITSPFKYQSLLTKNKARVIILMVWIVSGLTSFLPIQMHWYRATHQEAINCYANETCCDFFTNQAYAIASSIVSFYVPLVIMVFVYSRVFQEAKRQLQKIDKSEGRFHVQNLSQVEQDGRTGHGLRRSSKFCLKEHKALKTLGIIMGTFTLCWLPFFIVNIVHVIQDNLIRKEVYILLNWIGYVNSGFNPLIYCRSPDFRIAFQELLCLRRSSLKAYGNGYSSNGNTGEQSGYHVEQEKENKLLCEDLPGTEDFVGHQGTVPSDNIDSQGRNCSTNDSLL

[11] = molecular target: AP-2 complex subunit beta (Homo sapiens) (UniProt P63010); assay: inhibitors of arrestin peptide binding to AP2, pilot screen, biochemical, validation set, GST-AP2 beads, flow cytometry (AID 504541;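 active = inhibition above 54%, about 3 SD of non-fluorescent compounds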;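 also: AP2 carries R879A mutation and is captured from E. coli lysate; bead-bound FITC arrestin peptide fluorescence measuring arrestin peptide binding to AP2; 0% = DMSO wells and 100% = excess unlabeled arrestin peptide control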); details: FITC arrestin peptide, at 10 µM, stronger effect = higher value
Sequence of AP-2 complex subunit beta (Homo sapiens) (P63010 whole entry, looked up, one chain of several): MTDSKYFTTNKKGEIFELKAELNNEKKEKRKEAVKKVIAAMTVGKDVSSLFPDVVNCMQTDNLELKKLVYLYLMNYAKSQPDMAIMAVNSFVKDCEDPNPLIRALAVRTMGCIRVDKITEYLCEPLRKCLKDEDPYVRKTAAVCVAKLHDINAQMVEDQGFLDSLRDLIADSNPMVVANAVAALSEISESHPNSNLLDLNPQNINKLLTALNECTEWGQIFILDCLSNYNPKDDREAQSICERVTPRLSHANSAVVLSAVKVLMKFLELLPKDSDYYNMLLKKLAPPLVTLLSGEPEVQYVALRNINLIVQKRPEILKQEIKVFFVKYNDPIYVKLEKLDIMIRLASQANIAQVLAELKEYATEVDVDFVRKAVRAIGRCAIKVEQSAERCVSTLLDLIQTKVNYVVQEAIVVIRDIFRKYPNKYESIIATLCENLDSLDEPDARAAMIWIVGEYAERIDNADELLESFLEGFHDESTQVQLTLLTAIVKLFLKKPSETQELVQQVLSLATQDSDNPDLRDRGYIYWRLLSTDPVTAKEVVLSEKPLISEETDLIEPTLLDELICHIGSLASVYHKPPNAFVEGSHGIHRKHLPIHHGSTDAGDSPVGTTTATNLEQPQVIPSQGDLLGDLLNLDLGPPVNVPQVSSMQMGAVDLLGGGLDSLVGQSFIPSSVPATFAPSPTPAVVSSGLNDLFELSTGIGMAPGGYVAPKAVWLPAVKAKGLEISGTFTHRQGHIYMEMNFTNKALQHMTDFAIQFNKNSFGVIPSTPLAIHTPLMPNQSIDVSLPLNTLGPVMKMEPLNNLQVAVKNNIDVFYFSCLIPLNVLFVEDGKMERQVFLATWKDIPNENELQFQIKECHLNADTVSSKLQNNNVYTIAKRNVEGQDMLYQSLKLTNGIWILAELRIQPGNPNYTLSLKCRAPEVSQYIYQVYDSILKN

[12] = yeast V-ATPase proton transport modulators, S. cerevisiae, pHLuorin, HTS validation (AID 504600; in the data active = response above about 15%;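 also: plate controls were DMSO for no effect and reference compound for full effect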); details: S. cerevisiae pHLuorin cytosolic pH, at 10 µM, stronger effect = higher value
[13] = tested on: anti-desmoglein-3 scFv antibody binding to human DSG3; assay: inhibitors of anti-DSG3 scFv binding to DSG3, pilot screen, biochemical, validation compound set, bead-based, flow cytometry (AID 588368;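 active = binding below the plate cutoff, the plate median minus 3 SD, with a reading above zero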;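 also: signal is the median channel fluorescence of bead-bound GFP antibody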); details: Protein G beads, DSG3-Fc, scFv-GFP binding, at 10 µM, stronger effect = lower value
[14] = tested on: Botulinum neurotoxin type F light chain protease (Clostridium botulinum); assay: Botulinum neurotoxin type F light chain protease inhibition, multiplex microsphere flow cytometry, validation set (AID 588459); details: multiplex microsphere protease substrate cleavage assay, at 10 µM, stronger effect = higher value
[15] = molecular target: Botulinum neurotoxin type A (Clostridium botulinum) (UniProt P0DPI0); assay: BoNT/A light chain protease inhibitors, biochemical, multiplex microsphere flow cytometry, validation set (AID 588460); details: at 10 µM, stronger effect = higher value
[16] = molecular target: Lethal factor (Bacillus anthracis) (UniProt P15917); assay: Lethal factor protease inhibitors, Bacillus anthracis, multiplex microsphere cleavage assay, validation set (AID 588461); details: flow cytometry, at 10 µM, stronger effect = higher value
Sequence of Lethal factor (Bacillus anthracis) (P15917 whole entry, looked up): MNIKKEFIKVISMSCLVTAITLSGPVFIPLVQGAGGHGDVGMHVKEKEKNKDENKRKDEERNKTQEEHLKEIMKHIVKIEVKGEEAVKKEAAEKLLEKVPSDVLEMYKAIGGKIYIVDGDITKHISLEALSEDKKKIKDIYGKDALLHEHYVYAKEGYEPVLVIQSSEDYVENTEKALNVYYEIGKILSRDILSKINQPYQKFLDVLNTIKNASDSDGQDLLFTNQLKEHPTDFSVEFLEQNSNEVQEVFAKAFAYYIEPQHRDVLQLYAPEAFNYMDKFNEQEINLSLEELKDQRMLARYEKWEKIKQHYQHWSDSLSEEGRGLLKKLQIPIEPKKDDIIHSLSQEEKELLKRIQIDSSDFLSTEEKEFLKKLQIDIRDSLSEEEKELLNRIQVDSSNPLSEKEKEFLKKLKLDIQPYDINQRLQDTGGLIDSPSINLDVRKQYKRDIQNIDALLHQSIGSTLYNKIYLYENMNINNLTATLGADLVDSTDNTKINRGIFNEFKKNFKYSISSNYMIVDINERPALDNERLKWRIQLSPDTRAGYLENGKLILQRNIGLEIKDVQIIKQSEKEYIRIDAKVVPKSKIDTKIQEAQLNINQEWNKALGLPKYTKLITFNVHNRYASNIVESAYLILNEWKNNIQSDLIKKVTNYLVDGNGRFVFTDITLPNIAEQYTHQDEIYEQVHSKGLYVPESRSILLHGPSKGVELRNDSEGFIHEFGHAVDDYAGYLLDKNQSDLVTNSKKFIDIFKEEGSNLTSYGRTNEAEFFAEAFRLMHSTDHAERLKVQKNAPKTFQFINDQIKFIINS

[17] = inhibitors of fungal efflux pumps CDR1, CDR2, MDR1, pilot screen, validation compound set, multiplex, phenotypic (AID 588506;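 active = efflux inhibition above 0.42, the validation set average plus 4 SD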;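 also: Nile Red retained in cells so higher fluorescence means more efflux inhibition; 0 = negative control wells and 1 = enniatin B 25 µM full block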); details: S. cerevisiae pump-expressing triplex, Nile Red efflux flow cytometry; at 10 µM; stronger effect = higher value
[18] = molecular target: ATP-binding cassette sub-family B member 6 (Homo sapiens) (UniProt Q9NP58); assay: ABCB6 transporter inhibitors, pilot screen, K562-ABCB6 cells, flow cytometry, validation set (AID 588550;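 active = inhibition above the screen-wide mean plus 3 SD, about 51%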;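 also: 0% = DMSO wells and 100% = benzethonium chloride 70 µM positive control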); details: K562-ABCB6 porphyrin accumulation, 1 h, at 10 µM, stronger effect = higher value
Sequence of ATP-binding cassette sub-family B member 6 (Homo sapiens) (Q9NP58 whole entry, looked up): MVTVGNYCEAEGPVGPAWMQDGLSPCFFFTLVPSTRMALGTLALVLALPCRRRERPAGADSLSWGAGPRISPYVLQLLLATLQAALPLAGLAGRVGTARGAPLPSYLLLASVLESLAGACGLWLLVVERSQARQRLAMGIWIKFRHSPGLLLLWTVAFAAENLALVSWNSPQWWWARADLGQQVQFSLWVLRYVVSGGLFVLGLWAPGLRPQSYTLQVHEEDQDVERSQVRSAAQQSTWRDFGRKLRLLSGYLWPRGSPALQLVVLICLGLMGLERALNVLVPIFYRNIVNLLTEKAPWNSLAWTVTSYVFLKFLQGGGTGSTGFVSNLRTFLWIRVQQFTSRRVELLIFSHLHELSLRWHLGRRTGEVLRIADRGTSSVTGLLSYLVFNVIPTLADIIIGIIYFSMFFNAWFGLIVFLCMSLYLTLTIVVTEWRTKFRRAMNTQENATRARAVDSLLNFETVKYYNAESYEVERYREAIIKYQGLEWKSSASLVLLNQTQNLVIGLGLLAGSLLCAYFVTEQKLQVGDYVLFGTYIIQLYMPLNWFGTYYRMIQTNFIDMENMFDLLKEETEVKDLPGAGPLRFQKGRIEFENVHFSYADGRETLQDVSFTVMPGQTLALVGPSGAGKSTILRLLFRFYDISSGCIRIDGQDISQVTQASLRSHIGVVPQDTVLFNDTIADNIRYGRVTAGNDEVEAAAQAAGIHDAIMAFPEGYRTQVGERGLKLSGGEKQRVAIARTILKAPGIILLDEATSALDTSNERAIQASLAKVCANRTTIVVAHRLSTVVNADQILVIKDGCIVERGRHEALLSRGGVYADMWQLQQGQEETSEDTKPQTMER

[19] = promoters of myeloid differentiation in arrested cells, primary screen, cell-based, GFP/MAC1 double positive, flow cytometry, validation set (AID 588685;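 active = differentiation response of at least 50%, scaled between solvent and reference control, from cells with both markers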;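 also: compound exposure lasts four days before antibody staining and flow analysis; 0% = DMSO wells and 100% = 5 µM fulvestrant positive control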); details: ER-HoxA9 marrow cells, stronger effect = higher value

Compound | percent of DMSO control GFP [1] | GFP response vs DMSO [2] | percent response of DMSO control [3] | GFP response vs DMSO [4] | GFP response, % of DMSO [5] | double positive events [6] | vesicle binding response [6] | inhibition [7] | superoxide response (% of plate) [8] | aptamer binding inhibition [9] | response [10] | inhibition [11] | response [12] | binding (% of control) [13] | inhibition [14] | inhibition [15] | inhibition [16] | efflux inhibition (fraction of control) [17] | inhibition [18] | differentiation response [19]
Cc1ccsc1C(=O)C1CCCN(Cc2cc3ccccc3o2)C1 (stereo not given) | 102% (inactive) | 98.3% (inactive) | 114% (inactive) | 85.5% (inactive) | 102% (inactive) | 59.8% | 51.3% (inactive) | 8.88% (inactive) | 97.5% (inactive) | 1% (inactive) | -13% (inactive) | 5.6% (inactive) | -0.26% (inactive) | 96.9% (inactive) | 2.8% (inactive) | -0.7% (inactive) | -1% (inactive) | -0.2 (inactive) | -3% (inactive) | -4.64% (inactive)
COc1ccc(CN2CC3CC(C2)c2cccc(=O)n2C3)cc1OC (stereo not given) | 105% (inactive) | 101% (inactive) | 95.4% (inactive) | 84.1% (inactive) | 95.1% (inactive) | 60.2% | 170% (inactive) | 14.1% (inactive) | 93% (inactive) | 0% (inactive) | 2.8% (inactive) | -0.56% (inactive) | 1% (inactive) | 100% (inactive) | 1.7% (inactive) | -1.2% (inactive) | -0.8% (inactive) | 0.39 (inactive) | 8% (inactive) | 4.15% (inactive)
c1ccc2c(c1)Nc1ccccc1S2 | 92.8% (inactive) | 139% (inactive) | 95.2% (inactive) | 81.4% (inactive) | 84.7% (inactive) | 61.9% | 121% (inactive) | 12.3% (inactive) | 81.7% (inactive) | 2% (inactive) | 1.66% (inactive) | 9.01% (inactive) | -2.45% (inactive) | 100% (inactive) | -1.5% (inactive) | 0.5% (inactive) | -2.6% (inactive) | 0.27 (inactive) | 9% (inactive) | 1.64% (inactive)
CCN(CC)CCOC(=O)C(O)(c1ccccc1)c1ccccc1 | 102% (inactive) | 108% (inactive) | 96.5% (inactive) | 92.6% (inactive) | 94.5% (inactive) | 62% | 152% (inactive) | 2.93% (inactive) | 90.4% (inactive) | 2% (inactive) | 10.4% (inactive) | 0.48% (inactive) | -1.11% (inactive) | 108% (inactive) | -2% (inactive) | -0.9% (inactive) | -5.6% (inactive) | -0.095 (inactive) | -101% (inactive) | 7.13% (inactive)
NNC(=O)c1ccc(Cl)cc1 | 102% (inactive) | 103% (inactive) | 104% (inactive) | 102% (inactive) | 102% (inactive) | 56.2% | 114% (inactive) | 0.25% (inactive) | 88.1% (inactive) | -2% (inactive) | 7.16% (inactive) | 3.28% (inactive) | 3.19% (inactive) | 98.7% (inactive) | -1.9% (inactive) | 0.4% (inactive) | 6.8% (inactive) | -0.36 (inactive) | -3% (inactive) | 2.74% (inactive)
CC(=O)OC1C2CCC1C(N1CCCC1)CC2 (stereo not given) | 98.7% (inactive) | 106% (inactive) | 97.7% (inactive) | 104% (inactive) | 115% (inactive) | 67.3% | 162% (inactive) | 9.1% (inactive) | 91.4% (inactive) | 0% (inactive) | -10.9% (inactive) | -16% (inactive) | -1.91% (inactive) | 103% (inactive) | -2.3% (inactive) | -0.8% (inactive) | -5.2% (inactive) | -0.04 (inactive) | 3% (inactive) | -12.9% (inactive)
C[N+](C)(C)Cc1ccccc1 | 103% (inactive) | 105% (inactive) | 106% (inactive) | 109% (inactive) | 110% (inactive) | 64.9% | 147% (inactive) | -14.5% (inactive) | 89.2% (inactive) | -1% (inactive) | -3.98% (inactive) | 3.88% (inactive) | -0.83% (inactive) | 103% (inactive) | 1.5% (inactive) | 0.6% (inactive) | 4.6% (inactive) | 0.245 (inactive) | 1% (inactive) | -14.8% (inactive)
CC12CCC3C(CC=C4CC(O)CCC43C)C1C/C(=C\c1cccc(F)c1)C2=O (stereo not given) | 98.2% (inactive) | 103% (inactive) | 95.1% (inactive) | 113% (inactive) | 102% (inactive) | 63.9% | 171% (inactive) | -7.08% (inactive) | 100% (inactive) | 3% (inactive) | -8.92% (inactive) | 9.38% (inactive) | -4.42% (inactive) | 98.7% (inactive) | -0.7% (inactive) | -0.1% (inactive) | -1.4% (inactive) | -0.13 (inactive) | -1% (inactive) | 2.89% (inactive)
